Source: PubChem BioAssay AID2553 (Johns Hopkins Ion Channel Center, 2010)
Among all 310,000 compounds or so, about 3,300 (1.1%) were called active. The sample holds actives, similar compounds and a random draw of the others, so the mix is not that of the screen.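 Rule for the calls: active = B-score under library mean minus 3 SD, initial fluorescence not abnormally high, positive integrated signal ratio; inactive = the rest.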

target: Short transient receptor potential channel 6 (Mus musculus) (UniProt Q61143); test: mouse TRPC6 channel inhibitors, primary screen, cell-based, HEK293, membrane potential dye (AID 2553); settings: ACh-evoked depolarization, at 10 µM; hits give low values;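 for B-score: B-score derived from integrated fluorescence ratio over the kinetic read; more negative B-score means stronger inhibition of depolarization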
Sequence (Q61143 whole entry, looked up): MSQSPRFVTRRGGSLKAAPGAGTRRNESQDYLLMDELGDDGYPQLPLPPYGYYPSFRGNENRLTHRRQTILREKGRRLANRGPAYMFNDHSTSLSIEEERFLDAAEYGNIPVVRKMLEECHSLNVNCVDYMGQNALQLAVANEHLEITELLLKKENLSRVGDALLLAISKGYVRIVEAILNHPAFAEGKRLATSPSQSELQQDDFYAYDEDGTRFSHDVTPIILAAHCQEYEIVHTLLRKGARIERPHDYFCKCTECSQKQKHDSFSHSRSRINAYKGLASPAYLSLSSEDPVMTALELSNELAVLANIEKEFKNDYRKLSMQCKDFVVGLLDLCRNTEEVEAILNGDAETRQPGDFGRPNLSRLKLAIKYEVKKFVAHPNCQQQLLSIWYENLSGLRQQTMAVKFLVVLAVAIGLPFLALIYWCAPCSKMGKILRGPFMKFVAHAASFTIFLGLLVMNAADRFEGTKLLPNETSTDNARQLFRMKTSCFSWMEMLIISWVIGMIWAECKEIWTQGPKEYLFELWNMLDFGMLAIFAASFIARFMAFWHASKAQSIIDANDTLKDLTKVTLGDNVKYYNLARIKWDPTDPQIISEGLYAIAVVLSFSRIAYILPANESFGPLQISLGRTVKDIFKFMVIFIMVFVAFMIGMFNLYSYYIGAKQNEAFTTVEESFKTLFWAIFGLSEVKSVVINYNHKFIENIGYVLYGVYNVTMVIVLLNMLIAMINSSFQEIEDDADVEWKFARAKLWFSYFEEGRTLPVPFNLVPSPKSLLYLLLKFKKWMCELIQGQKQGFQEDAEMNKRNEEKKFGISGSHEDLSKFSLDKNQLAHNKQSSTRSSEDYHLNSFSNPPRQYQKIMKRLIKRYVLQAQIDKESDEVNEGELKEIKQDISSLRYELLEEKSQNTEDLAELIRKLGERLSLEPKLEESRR

Compound	B-score
Cc1cc2c(=O)n(CC(=O)NCC(=O)Nc3ccc(C(C)C)cc3)cnc2s1	inactive
O=C(NCCc1c[nH]c2ccccc12)C1CCN(Cc2ccc(Br)cc2)CC1	-5.11 (active)
COC(=O)c1ccccc1NC(=O)C1CC(=O)N(c2ccc(OC)cc2)C1 (stereo not given)	inactive
COc1ccc(C(=O)Nc2nc(-c3ccc(S(=O)(=O)N4CCOCC4)cc3)cs2)cc1	inactive
COc1ccc(NC(=S)N2N=CCC2c2ccccc2)cc1 (stereo not given)	inactive
N#C/C(C(=S)Nc1ccccc1)=C1/NN=C(N2CCOCC2)N1c1ccccc1	inactive
Cn1nnnc1SCC(=O)N1CCN(C(c2ccccc2)c2ccccc2)CC1	inactive
CN(CC(=O)Nc1ccc(N2CCOCC2)cc1)CC(=O)Nc1ccccc1[N+](=O)[O-]	inactive
S=c1[nH]c2ccccc2c2ccccc12	inactive
O=C(CN1CCN(Cc2ccccc2)CC1)NC(c1ccccc1)c1ccccc1	inactive
Cc1ccc(S(=O)(=O)N(c2cccc(C)c2)C2CCS(=O)(=O)C2)cc1 (stereo not given)	inactive
O=C(c1ccc(CS(=O)(=O)c2ccccc2)o1)N1CCN(c2ccccc2)CC1	inactive
CCCC(=O)C1CCN(Cc2ccccc2)CC1	inactive
CC(NCc1ccccc1OC1CCCC1)c1ccccc1 (stereo not given)	-8.19 (active)
O=C(CNc1cccc(S(=O)(=O)N2CCCCC2)c1)Nc1ccccc1F	inactive
CCOc1ccccc1-c1cc(C(=O)N/N=C(\C)c2cccnc2)c2ccccc2n1	inactive
CCC(c1nnnn1C1CCCC1)N1CCN(C(=O)c2ccco2)CC1 (stereo not given)	inactive
Oc1c(Cl)cc(Cl)c(Cl)c1Cc1c(O)c(Cl)cc(Cl)c1Cl	-7.71 (active)
Cc1ccccc1CSc1nnc(CCCCCNC(=O)OC(C)(C)C)o1	inactive
CCOc1ccc(C2c3[nH]c4ccccc4c3CCN2Cc2cccn2-c2ncccn2)cc1 (stereo not given)	inactive
COc1ccc([C@@H]2[C@@H]3C(=O)N(C(C)(C)C)C(=O)[C@@H]3[C@]3(Cc4ccccc4)C(=O)N(c4cccc(Br)c4)C(=O)N23)cc1	inactive
CC1CCC(NS(=O)(=O)c2ccc3c(c2)CC(=O)N3)CC1 (stereo not given)	inactive
C[C@H](NC(=O)OC(C)(C)C)c1nnc(SCC(=O)Nc2ccc(Br)cc2)o1	-6.61 (active)
O=C(CN1CCCCCC1)N1c2ccccc2Sc2ccc(C(F)(F)F)cc21	-5.15 (active)
Cc1ccccc1OCC(=O)N(Cc1cccc(F)c1)C1CCS(=O)(=O)C1 (stereo not given)	inactive
Cn1nc(C(F)(F)F)c(-c2ccc(F)cc2)c1NC(=O)CSCC(=O)O	inactive
CCN1CCN(c2ccc([N+](=O)[O-])cc2C(=O)c2ccc(Cl)cc2)CC1	-6.09 (active)

Compound	B-score
CC(C)c1ccc(NC2CCCN(C(=O)c3ccncc3)C2)cc1 (stereo not given)	inactive
Cc1ccccc1NC(=O)Nc1ccccc1N1CCCCC1	inactive
Cc1ccc(S(=O)(=O)N2CCN(C(=O)c3ccc(-n4cncn4)c([N+](=O)[O-])c3)CC2)cc1	inactive
Cc1cccn2c(=O)c3cc(C(=O)NCCN4CCOCC4)c(=N)n(Cc4cccnc4)c3nc12	inactive
COC(=O)C1=C(C)N(C)C(=S)NC1c1cc(OC)ccc1OC (stereo not given)	inactive
CN(C(=O)COc1nnc(-c2cccs2)c(-c2cccs2)n1)c1ccccc1	inactive
CCN(CC)CCNc1ccc(Cl)cc1[N+](=O)[O-]	inactive
N#Cc1cccc(CSc2ncnc(N)n2)c1	inactive
CCOC(=O)c1sc2nc(C)[nH]c(=O)c2c1C	inactive
CCC(C(=O)OCCN(CC)CC)c1ccccc1 (stereo not given)	inactive
CCOC(=O)N1CCN(CCC(=O)Nc2cc(OC)ccc2OC)CC1	inactive
CCN(Cc1ccncc1)C(=O)c1cccc(S(=O)(=O)N2CCOCC2)c1	inactive
CC(Nc1nc(N2CCCC2)nc2ccccc12)c1ccccc1 (stereo not given)	-6.87 (active)
Cc1ccccc1NC(=O)CNc1ccccc1N1CCCCC1	-6.42 (active)
C=C(C)c1cccc(C(C)(C)NC(=O)NCCN(CC)CC)c1	-8.39 (active)
Cc1cc(=O)cc(C)n1-c1ccc(Cl)c(Cl)c1	inactive
COc1ccc(-c2cc(C(=O)Nc3ccccc3O)c3ccccc3n2)cc1	inactive
COc1ccc(Cl)cc1NC(=O)CCS(=O)(=O)c1cc2c(cc1C)NC(=O)CO2	-5.71 (active)
Cn1c(NC(=O)c2ccc3c(c2)OCO3)cc(=O)n(C)c1=O	inactive
CCOC(=O)C1=C(CSc2nnnn2C)N(C)C(=O)NC1c1ccccc1 (stereo not given)	inactive
CCCCCCCCn1c2c(c(=N)c3c1CCC3)CCCC2	-6.1 (active)
Cc1c(CCOC(=O)CC23CC4CC(CC(C)(C4)C2)C3)sc[n+]1Cc1ccc([N+](=O)[O-])cc1	-5.88 (active)
COc1ccccc1N(CC(=O)N/N=C(\C)c1ccccc1O)S(=O)(=O)c1ccc(C)cc1	inactive
CCOC(=O)C(CCOc1cccc(CC)c1)C(=O)OCC	inactive
CCOc1ccc(C2/C(=C(/O)c3ccc4c(c3)CC(C)O4)C(=O)C(=O)N2CCCn2ccnc2)cc1 (stereo not given)	inactive
CCC(C)(C)NC(=O)CN(C(=O)CCC(=O)Nc1cc(C)ccn1)c1ccc2c(c1)OCCO2	inactive
Nc1nc(NCCCN2CCOCC2)nc(Nc2ccccc2)c1[N+](=O)[O-]	inactive

Compound	B-score
O=C(NCCc1ccccc1Cl)C1CCC(=O)N(CCCc2ccccc2)C1 (stereo not given)	inactive
COC(=O)c1ccccc1NC(=O)C1(S(=O)(=O)c2ccc(Cl)cc2)CC1	inactive
CCOC(=O)c1sc2nc(CSCC(=O)OCc3ccc(C(=O)OC)o3)[nH]c(=O)c2c1C	-12.7 (active)
Cn1c(S(=O)(=O)O)nc2ccccc21	inactive
Clc1ccc(C2=CSC3=Nc4cccc5cccc(c45)N23)cc1	inactive
CCc1ccc(NC(=O)CS(=O)CC(=O)N2CCN(c3ccccc3F)CC2)cc1 (stereo not given)	inactive
CCN(CC)CCCNC(=O)COc1ccc2oc3c(c2c1)CCCC3	inactive
CCOc1ccc(Nc2nc(Cl)nc(N3CCN(c4ccc(OC)cc4)CC3)n2)cc1	inactive
CCCCOC(=O)CCCc1ccc([N+](=O)[O-])cc1[N+](=O)[O-]	inactive
Cc1ccc(F)cc1NC(=O)N1CCCN(c2ccc(C(F)(F)F)cn2)CC1	inactive
C/C(=N\Nc1ncc(Cl)cc1Cl)c1cccs1	inactive
CN(C)CCCN(C(=O)c1ccc(S(=O)(=O)N2CCCCCC2)cc1)c1nc2cc3c(cc2s1)OCCO3	inactive
CN(CC(=O)Nc1ccccc1[N+](=O)[O-])Cc1ccc(Br)cc1	-5.44 (active)
O=C(CNCc1ccco1)Nc1cc(S(=O)(=O)N2CCOCC2)ccc1N1CCCC1	inactive
COc1ccc(C)cc1S(=O)(=O)Nc1cc2c3c(c1)CCC(=O)N3CCC2	inactive
CCn1cc(C(=O)OCC(=O)Nc2cccc(C)c2)c(=O)c2ccc(C)nc21	inactive
O=C(O)c1ccc(NC(=O)c2ccc(COc3ccc(Cl)cc3)o2)cc1	-5.87 (active)
NC(=O)C1=C[C@H](c2csc3ccccc23)C[C@H](OCc2ccc(CO)cc2)O1	inactive
C=C(C)Cn1c(C)cc(C)c(S(=O)(=O)c2ccccc2C)c1=O	inactive
COc1cc2c(cc1OC)C(/C=C/c1ccco1)=NCC2	-5.37 (active)
CC(=O)Nc1ccc(S(=O)(=O)NC2(C(F)(F)F)C(=O)NC(C)=C2C#N)cc1 (stereo not given)	inactive
Cc1ccc2nc(C)c3c(c2c1)N(c1ccccc1)CC3	-8.61 (active)
CC(=O)NS(=O)(=O)c1ccc(N/C(N)=N/c2nc(C)cc(C)n2)cc1	inactive
CCN1CCN(C(C(=O)NC2CCCC2)c2cc3c(cc2[N+](=O)[O-])OCO3)CC1 (stereo not given)	inactive
CN(C)/C=C/C(=O)c1cnc2sccn2c1=O	inactive
CC(C)C(=O)N1CC(=O)Nc2ccc(F)cc2C1c1ccc(F)cc1 (stereo not given)	inactive
COc1ccccc1C1CCN(c2ccc([N+](=O)[O-])cn2)CC1	inactive

Compound	B-score
CC(=O)OC(C(=O)NC1CCCCC1)c1ccccc1 (stereo not given)	inactive
COc1ccc(C(C#N)Nc2ccc(C)cc2)cc1 (stereo not given)	inactive
COc1cccc2c1OCC(CN1CCN(C3CCCCC3)C(CCO)C1)=C2 (stereo not given)	inactive
Fc1ccccc1Cn1cnc(NC(=S)NCCc2ccccc2)n1	inactive
CN1CCN(C(=O)c2ccc(NS(=O)(=O)c3ccccc3)cc2)CC1	inactive
CN(C)C(CNC(=O)c1cccc(S(=O)(=O)Nc2ccc(Br)cc2)c1)c1ccco1 (stereo not given)	inactive
CC1CC(C)CN(CC(=O)N2c3ccccc3CCc3ccccc32)C1 (stereo not given)	inactive
CC(Nc1nc(N2CCN(CCO)CC2)nc2ccccc12)c1ccccc1 (stereo not given)	inactive
CC(=O)c1ccc(N2Cc3ccccc3C2)cc1	inactive
CCc1ccc(/C=N/NC(=O)c2ccc(OC3CCCC3)cc2)s1	inactive
COc1ccc(CCN2C(=O)CC(N3CCC(C(N)=O)CC3)C2=O)cc1OC (stereo not given)	inactive
Nc1nc(-c2ccccc2)cc(-c2ccccc2)n1	inactive
CCn1c(C)cc(=O)cc1-c1ccc(Cl)cc1	inactive
CCOC(=O)N1CCN(C(=O)COc2ccc(Br)cc2)CC1	inactive
COc1cc(CNC2CCCCC2)c(Br)cc1OC1CCCC1	inactive
CC(C)CCNc1nc(N2CCCC2)c2c(c1C#N)CCN(C)C2	-6.63 (active)
CCN1CCN(c2nc(Nc3cc(OC)ccc3OC)nc(Nc3cc(OC)ccc3OC)n2)CC1	-5.02 (active)
NC(=O)COc1ccc(/C=N/NC(=O)C2CCCN2S(=O)(=O)c2ccc(Cl)cc2)cc1 (stereo not given)	inactive
O=C(Nc1ccc(Br)cc1F)C1CC(=O)N(C2CCCCC2)C1 (stereo not given)	inactive
COc1ccc2c(C)cc3nnnn3c2c1	inactive
COc1ccc2c(c1)C=CC1(O2)N(CCO)c2ccccc2C1(C)C (stereo not given)	inactive
CC(C)(C)Nc1nc(-c2ccccn2)nc2ccccc12	-6.28 (active)
O=C1c2ccccc2C(=O)c2c1cccc2N1CCN(Cc2ccccc2)CC1	-9.75 (active)
CCc1ccccc1NC(=O)CN(c1ccc(OC)cc1OC)S(=O)(=O)c1ccccc1[N+](=O)[O-]	inactive
